Menin MLL FP TR: qHTS Assay for Inhibitors Targeting the Menin-MLL Interaction in MLL Related Leukemias: Competition With Texas Red Labeled MLL-derived Mutant Peptide | Menin + Texas Red MLL mutant peptide, fluorescence polarization | Potency, µM (doses to about 61.6 µM), without a hit: top-dose FP activity change, negative = inhibition, actives largely listed as inhibitors | 270,000 compounds, 0.23% hits | AID 1768, 2009; active = well fitted inhibition curve with a large enough effect in the polarisation, with a control signal flat, not every such curve was filed as active; inconclusive = small, poorly fitted or top-dose-only effect, or effect the other way, or a change in a side signal; inactive = no such curve, though single readings can be large or run the other way; the % refers to the polarisation; note: potency is the fitted concentration of half-maximal effect; % of control where 0% means no effect
GLS inhibitor: qHTS for Inhibitors of Glutaminase (GLS); Glutaminase kidney isoform, mitochondrial (Homo sapiens), O94925; GLS enzymatic activity, qHTS titration; Potency, µM (doses to about 45.5 µM), inactives show at the top dose activity change, negative = inhibition, hits mostly inhibitors; 410,000 compounds, 0.21% hits; AID 624170, 2012; active = well fitted inhibition curve with a large enough effect; inconclusive = small, poorly fitted or top-dose-only effect, or another doubt; inactive = no such curve, though single readings can be large or run the other way; note: potency is the fitted concentration of half-maximal effect; % is set by controls: 0 for no effect and ±100 for the full control effect
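Enzyme dispensed in phosphate buffer (45 mM, pH 8.2, 0.02% Tween-20), compounds pinned in, then 1 mM L-glutamine solution and the glutamate oxidase–HRP–Amplex Red mix added; fluorescence read immediately and again after 30 min at room temperature.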
Menin MLL FP FL: qHTS Assay for Inhibitors Targeting the Menin-MLL Interaction in MLL Related Leukemias: Competition With Fluorescein Labeled MLL-derived Peptide; Fluorescence polarization, fluorescein-MLL peptide displacement from menin; FP activity change, % at 61.4 µM; 290,000 tested, under 10 active; active = well fitted curve in the direction sought with a large enough effect in the polarisation, not every such curve was filed as active; inconclusive = small, poorly fitted or top-dose-only effect, or effect the other way, or a change in a side signal; inactive = no such curve, though single readings can be large or run the other way; the % refers to the polarisation; note: % of control where 0% means no effect
Six1-Eya2 inh: qHTS Assay for Inhibitors of the Six1/Eya2 Interaction | Homeobox protein SIX1 (Homo sapiens) + Protein phosphatase EYA2 (Homo sapiens), … | AlphaScreen GST-Six1/His-Eya2 binding, biochemical; stronger effect = lower value | activity change, % (concentration not given with the values) | 360,000 compounds, 0.56% hits; note: % is set by controls: 0 for no effect and ±100 for the full control effect
Target sequence (O00167 whole entry, looked up): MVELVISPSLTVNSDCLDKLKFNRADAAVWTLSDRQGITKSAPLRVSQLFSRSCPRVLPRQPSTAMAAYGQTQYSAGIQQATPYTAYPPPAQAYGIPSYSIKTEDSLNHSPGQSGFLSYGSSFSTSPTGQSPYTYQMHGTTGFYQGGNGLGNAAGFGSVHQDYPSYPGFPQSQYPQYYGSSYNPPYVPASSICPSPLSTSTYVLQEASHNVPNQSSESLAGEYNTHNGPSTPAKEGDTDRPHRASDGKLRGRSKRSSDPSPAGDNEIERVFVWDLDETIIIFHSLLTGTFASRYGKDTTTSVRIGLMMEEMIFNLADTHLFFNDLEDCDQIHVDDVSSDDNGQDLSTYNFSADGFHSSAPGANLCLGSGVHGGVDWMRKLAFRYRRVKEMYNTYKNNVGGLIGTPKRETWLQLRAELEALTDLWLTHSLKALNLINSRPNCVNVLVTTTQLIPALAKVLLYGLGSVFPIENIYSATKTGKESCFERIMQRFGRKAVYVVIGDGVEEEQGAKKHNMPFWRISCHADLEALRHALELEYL
Target sequence (Q15475 whole entry, looked up): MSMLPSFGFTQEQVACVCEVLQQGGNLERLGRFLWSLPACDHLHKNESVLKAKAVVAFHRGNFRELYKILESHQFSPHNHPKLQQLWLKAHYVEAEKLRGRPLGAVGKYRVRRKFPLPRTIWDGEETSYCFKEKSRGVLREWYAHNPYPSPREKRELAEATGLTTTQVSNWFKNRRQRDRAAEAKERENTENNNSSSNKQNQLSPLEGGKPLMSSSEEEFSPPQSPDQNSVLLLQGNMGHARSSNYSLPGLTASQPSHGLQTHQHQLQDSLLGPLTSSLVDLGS
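Six1/Eya2 binding was read as AlphaScreen signal after compounds were pinned into GST-Six1 plus His-tagged Eya2 (5X stock 250/500 nM) in pH 8.0 Tris/NaCl/TCEP buffer, beads added, then incubated 1 h, 37 C, dark.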
CtBP-E1A inh: qHTS Assay for Inhibitors of the CtBP/E1A Interaction | CtBP / adenovirus E1A interaction (AlphaScreen) | AlphaScreen GST-E1A/His-CtBP binding, 1536-well; stronger effect = lower value | activity change, % (concentration not given with the values) | 340,000 compounds, 0.49% hits; note: % is set by controls: 0 for no effect and ±100 for the full control effect
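In 5 uL wells, 23 nL compound meets equimolar GST-E1A and His-CtBP (5X stock 125 nM each) for 2 h, 37 °C. Beads (5X, 50 ug/mL) then 1 h, 37 °C, dark.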
CXXC DNA block: qHTS Fluorescence Polarization Assay for Inhibitors of MLL CXXC domain - DNA interaction | Histone-lysine N-methyltransferase 2A (Homo sapiens), Q03164 | MLL-CXXC / FITC-HOXA9 DNA fluorescence polarization | Potency, µM (top dose mostly 115 µM), for inactives: top-dose activity change, negative = inhibition, hits mostly inhibitors | 290,000 compounds, 0.037% hits; active = well fitted inhibition curve with a large enough effect in the polarisation, with a control signal flat, not every such curve was filed as active; inconclusive = small, poorly fitted or top-dose-only effect, or effect the other way, or a change in a side signal; inactive = no such curve, though single readings can be large or run the other way; the % refers to the polarisation; note: potency is the fitted concentration of half-maximal effect
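Steps: dispense CXXC domain solution (7 uM) → pin compounds or unlabeled HOX-A9 DNA control → 5 min ambient → add FLSN-HOX-A9 solution (50 nM) → spin → 30 min ambient → fluorescence polarization. Tris pH 7.5/NaCl/DTT/BSA buffer.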
Numbers without * were called inactive; ! = not confirmed by another sample; [ ] = another dose, or the depositor's remark. This is a sample that favours compounds with a hit; in the whole collection about 0.83% have one here. Cut-off read from the data, not from the text of the source, unless noted: active = activity change below about -65%; inconclusive = mostly about -30% to -63%; inactive = weaker than that.

For O=C(O)c1cc(O)c2c(c1)[C@@H]([C@H]1c3cc(C(=O)O)cc(O)c3C(=O)c3c(O[C@@H]4O[C@H](CO)[C@@H](O)[C@H](O)[C@H]4O)cccc31)c1cccc(OC3O[C@H](CO)[C@@H](O)[C@H](O)[C@H]3O)c1C2=O (some centres undefined) the results were GLS inhibitor inconclusive, Six1-Eya2 inh -82* and CtBP-E1A inh -29.
CCOC(=O)CN(C(=O)CSc1nnc2c(n1)[nH]c1ccc(F)cc12)c1ccccc1 was read as Menin MLL FP TR inconclusive, GLS inhibitor 22%, Menin MLL FP FL 0, Six1-Eya2 inh -66*, CtBP-E1A inh -70* and CXXC DNA block 2%.
`O=C(CSc1nnc2c3ccccc3c3ccccc3c2n1)Nc1ccccc1F` gave Menin MLL FP TR inconclusive, GLS inhibitor 5%, Menin MLL FP FL 5, Six1-Eya2 inh inconclusive, CtBP-E1A inh 3 and CXXC DNA block 20%.
For COc1ccc(NC2=NC3(CCCCC3)N=C(N)N2)cc1 the results were Menin MLL FP TR 1%, GLS inhibitor -7%, Menin MLL FP FL 0, Six1-Eya2 inh -13, CtBP-E1A inh -3 and CXXC DNA block 2%.
Cc1ccc(NCc2ccc(O)c3ncccc23)cc1C was read as Menin MLL FP TR -7%, GLS inhibitor 1%, Menin MLL FP FL 2, Six1-Eya2 inh -69*, CtBP-E1A inh -80* and CXXC DNA block 27%.
For CN(C)S(=O)(=O)c1cccc(NC(=S)N/N=C/c2ccc(O)c(O)c2O)c1 the results were GLS inhibitor 7.9µM*, Menin MLL FP FL 7, Six1-Eya2 inh -93*, CtBP-E1A inh -97* and CXXC DNA block -16%.
Screening COc1cccc(/C=N/Nc2ccnc(=O)[nH]2)c1O returned Menin MLL FP TR -7%, GLS inhibitor 6%, Menin MLL FP FL 0, Six1-Eya2 inh -76*, CtBP-E1A inh -92* and CXXC DNA block -4%.
Screening O=C(O)c1cc(O)c2c(c1)[C@H]([C@H]1c3cc(C(=O)O)cc(O)c3C(=O)c3c(O[C@@H]4O[C@H](CO)[C@@H](O)[C@H](O)[C@H]4O)cccc31)c1cccc(OC3O[C@H](CO)[C@@H](O)[C@H](O)[C@H]3O)c1C2=O (some centres undefined) returned GLS inhibitor inconclusive, Six1-Eya2 inh -74* and CtBP-E1A inh inconclusive.
For CC(O)CNc1nc2c(c(=O)n(Cc3ccc(Cl)cc3)c(=O)n2C)n1C (centres undefined) the results were Menin MLL FP TR 3%, GLS inhibitor 11µM*, Menin MLL FP FL -4, Six1-Eya2 inh -6, CtBP-E1A inh -7 and CXXC DNA block -5%.
Screening O=C1OC2C(O)C(O)OC2C1O (centres undefined) returned GLS inhibitor -3%.
Screening Cc1cc([N+](=O)[O-])nn1CC(=O)N/N=C/c1ccccc1Br returned GLS inhibitor 1%, Menin MLL FP FL 0, Six1-Eya2 inh 2, CtBP-E1A inh -10 and CXXC DNA block 1%.
Cc1ccccc1-c1cc(-n2ccnc2)ncn1 was read as Menin MLL FP TR 1% and Menin MLL FP FL -6.
`O=C1c2ccccc2C(=O)c2cc(N3CCCCC3)ccc21` gave GLS inhibitor 0%, Six1-Eya2 inh inconclusive and CtBP-E1A inh inconclusive.
Screening NC(=O)c1c(NC(=O)c2ccc(N3C(=O)CCC3=O)cc2)sc2c1CCCC2 returned GLS inhibitor 5% and Six1-Eya2 inh -68*.
O=C(Oc1cccc2cccnc12)c1cccc([N+](=O)[O-])c1 was read as Menin MLL FP TR 4%, GLS inhibitor -4%, Menin MLL FP FL 0, Six1-Eya2 inh -69*, CtBP-E1A inh -75* and CXXC DNA block 8%.
C=C(C)C(=O)OCCOCC was read as Menin MLL FP TR -8% and Menin MLL FP FL 1.
For Cn1cccc1/C=C1\SC(=S)N(NC(=O)c2ccccc2Cl)C1=O the results were Menin MLL FP TR 19%, GLS inhibitor -2%, Menin MLL FP FL inconclusive, Six1-Eya2 inh -72*, CtBP-E1A inh inconclusive and CXXC DNA block 74%.
Cc1ccc(CCNC(=O)c2ccc(NC(=O)N3CCSc4ccccc43)cc2)cc1 was read as GLS inhibitor 0%.
CC1CC(C)CN(C(=O)c2ccc3c(c2NCCO)C(=O)c2ccccc2C3=O)C1 (centres undefined) was read as Menin MLL FP TR inconclusive, GLS inhibitor -6%, Menin MLL FP FL 2, Six1-Eya2 inh -70*, CtBP-E1A inh inconclusive and CXXC DNA block -9%.
For NC(=O)NNc1ccccc1 the results were Menin MLL FP TR 10%, GLS inhibitor 6%, Menin MLL FP FL 0 and CXXC DNA block -7%.
Screening Cc1ccc(S(=O)(=O)Cc2ccc(C(=O)O)o2)cc1 returned Menin MLL FP TR 4%, GLS inhibitor 13µM*, Menin MLL FP FL 3, Six1-Eya2 inh -6, CtBP-E1A inh 31 and CXXC DNA block -6%.
Screening C#CCCCO/N=C1/[C@H]2O[C@@H]2[C@@H](O)[C@H]2[C@H]1CCn1c(=O)n(C)c(=O)n12 returned Menin MLL FP TR 5%[11.7 µM] and Menin MLL FP FL -6[11.7 µM].
C/C=C1\NC(=O)[C@H]2CSSCC/C=C\[C@H](CC(=O)N[C@H](C(C)C)C(=O)N2)OC(=O)C(C(C)C)NC1=O (some centres undefined) was read as GLS inhibitor 0%.
`Cn1nc(-c2ccccc2F)c2cc(C(=O)NCCc3ccc(Cl)cc3)sc21` gave GLS inhibitor 5%.
`COCCNc1nc(-c2cccc(OC)c2)nc2ccccc12` gave Menin MLL FP TR -8% and Menin MLL FP FL 1.
Cc1nc2ncccn2c1-c1csc(Nc2ccccc2)n1 was read as Menin MLL FP TR 3%, GLS inhibitor 1%, Menin MLL FP FL 3, Six1-Eya2 inh -80*, CtBP-E1A inh 7 and CXXC DNA block 5%.
CC1(C)CC1C(=O)N/C(=C/CCCCSCC(N)C(=O)O)C(=O)O (centres undefined) was read as Menin MLL FP TR -13%, GLS inhibitor -2%, Menin MLL FP FL 14 and CXXC DNA block -3%.
Screening O=C(N/N=C/c1ccc(O)c(O)c1)c1cccc(S(=O)(=O)N2CCCC2)c1 returned GLS inhibitor 11µM*, Six1-Eya2 inh -28 and CtBP-E1A inh -22.
O=C(O)C1C2CCC(O2)C1C(=O)Nc1ccc(O)cc1 (centres undefined) was read as Menin MLL FP TR 32µM*, GLS inhibitor 1%, Six1-Eya2 inh 9, CtBP-E1A inh 20 and CXXC DNA block -2%.
